CF NFkB block: inhibitors of cystic fibrosis induced NF-kB; AID 588850; inhibition, % at 5 µM; KKLEB NF-kB-GFP reporter, PAF-induced, GFP fluorescence overnight; 360,000 tested, 0.86% active;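 active = at least 50% inhibition at 5 µM, scaled per plate between neutral and stimulator controls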;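 note: PAF is a Pseudomonas aeruginosa culture filtrate used as stimulus; plate controls were PAF-stimulated DMSO wells for no effect and unstimulated DMSO wells for full effect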
HIF-2a inh: inhibitors of HIF-2a. inhibition, % at 18.8 µM. 360,000 tested, 0.72% active. 786-0 RCC cells HIF-2a reporter, luciferase luminescence, overnight;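 active = inhibition of the luminescence signal of 40% or more relative to plate controls, in a single-dose primary screen at 18.75 µM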
MITF TRPM1 inh: inhibitors of MITF-driven TRPM1 promoter in melanoma cells; 330,000 tested, 0.83% active; inhibition, % at 12.5 µM; SK-MEL-5 TRPM1 promoter luciferase, 24 h; AID 488899;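 active = mean inhibition across replicates of 60% or more, whatever share of single replicates reaches that level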
KKLEB tox: CF airway cell cytotoxicity counter-screen; 360,000 tested, 0.36% active; activity change (cytotoxicity), % at 5 µM; AID 602141; KKLEB CF airway cells viability, ATPlite luminescence, overnight; active compounds read low; cells stimulated with P. aeruginosa culture filtrate;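 active = corrected activity change at or below -50% at 5 µM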
Shn3 inh set2: reduces Shn3 3'UTR luciferase signal in osteoblasts; inhibition, % at 12.5 µM; Clone20 osteoblast Shn3 3'UTR firefly luciferase, 24 h; 360,000 tested, 0.52% active;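 active = mean inhibition of at least 75% with every replicate also reaching 75%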;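 note: 0% = median of neutral control wells and 100% = pilot-screen positive control compound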
Peg3 promoter: Peg3 promoter activity inhibition | HeLa PEG-Prom luciferase reporter, luminescence, overnight | inhibition, % at 20 µM | 360,000 tested, 1.7% active;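 active = inhibition of at least 50% at 20 µM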
* = called active by the depositor; . = no result given; ! = not confirmed by another sample. Shown are actives, neighbours in structure and some others; about 2.7% of the full set was active somewhere.

SMILES | CF NFkB block | HIF-2a inh | MITF TRPM1 inh | KKLEB tox | Shn3 inh set2 | Peg3 promoter
CSc1c(C#N)sc(=S)n1-c1ccc(C)cc1 | 20.7 | 13.1 | -13.3 | -5.4 | -7.8 | 29.1
CC(c1ccccc1)n1c(N2CCNCC2)nc2c1c(=O)[nH]c(=O)n2C (centres undefined) | 5.6 | 21.0 | 1.0 | -13.7 | -5.4 | -4.6
COc1ccc(OCCOC(=O)CNS(=O)(=O)c2ccc(SC)c([N+](=O)[O-])c2)cc1 | 17.4 | 6.2 | -14.8 | -11.3 | -11.6 | -6.0
CCN(CC)C(=S)SSC(=S)N(CC)CC | -20.8 | 27.8 | 31.3 | 4.8 | -2.5 | 68.0*
CCCc1nc2oc3c(NCCN(C)C)ncnc3c2c2c1CCCC2 | 16.2 | 37.8 | 75.6* | -23.5 | 11.0 | 68.1*
COc1ccc(C(=O)NC(C)c2ccccc2)cc1Br (centres undefined) | 11.0 | 1.6 | 6.1 | 0.9 | 5.5 | 12.8
CCN(C(=O)CN(C1=NC2CS(=O)(=O)CC2S1)c1ccc(OC)cc1)c1cccc(C)c1 (centres undefined) | 9.2 | 2.3 | . | -5.5 | -39.6 | -4.5
CCn1c(SCC(N)=O)nc2cc(S(=O)(=O)N3CCOCC3)ccc21 | 9.4 | 13.9 | -9.0 | -0.3 | 0.5 | -0.8
CCCCCn1c(N)c(-c2nc3ccccc3s2)c2c([N+](=O)[O-])nn(CC)c(=O)c21 | 59.0* | -11.4 | -4.9 | -58.5* | 16.5 | 35.2
OCC[C@@H]1C[C@H](O)[C@@H](O)[C@]2(Cc3ccccc3O2)O1 | 25.3 | 17.8 | -9.2 | -10.0 | -9.9 | 17.4
CCn1c(=O)cc(SCC(=O)Nc2ccc(C)cn2)c2ccccc21 | 49.3 | -357.4 | -1.5 | 7.6 | -79.3 | 82.7*
NC(=NCCCCCCN=C(N)/N=C(\N)Nc1ccc(Cl)cc1)/N=C(\N)Nc1ccc(Cl)cc1 | 19.7 | 24.1 | 30.9 | 22.8 | 81.1 | 101.6*!
NC(=O)NC(Cc1ccccc1)C(=O)NNC(=O)COc1ccccc1Cl (centres undefined) | -5.6 | 13.2 | 7.7 | 1.3 | 6.9 | -3.6
COCC(C)NC(=O)CCS(=O)(=O)c1nc(-c2ccc(OC)cc2)cc(C(F)(F)F)n1 (centres undefined) | 86.2* | 93.6* | 7.1 | -75.6* | -9.0 | 109.9*
FC(F)(F)c1cc(CCN2CCNC[C@@H]2c2ccccc2)cc(C(F)(F)F)c1 | -10.9 | -4.8 | . | 1.5 | -43.7 | 14.8
C[C@@H]1CCCCO[C@H](CN(C)Cc2ccccc2)[C@@H](C)CN([C@H](C)CO)C(=O)c2cc(NC(=O)c3ccccc3)ccc2O1 | -8.3 | 1.9 | . | -1.1 | 89.9* | -5.4
O=C(COC(=O)/C=C/c1cccc(F)c1)NC(=O)NC1CCCC1 | 7.3 | 0.4 | 14.2 | 7.6 | 2.5 | -1.1
COC(=O)c1ccccc1NC1=C/C(=N\S(=O)(=O)c2ccc(C(=O)O)cc2)c2ccccc2C1=O | 97.4* | -19.6 | 90.1* | -61.7* | 80.5 | 104.9*
CCOC(=O)c1c2ccc(OCC(=O)N/N=C/c3ccc(C)cc3)cc2n2ccccc12 | -10.9 | -30.1 | 7.4 | -5.4 | 23.0 | 83.8*
CCN(CC)CCNC(=O)C1CCN(S(=O)(=O)c2c(C)noc2/C=C/c2ccccc2F)CC1 | 2.5 | 0.7 | 77.3* | -1.3 | -27.5 | 25.0
O=C(Nc1nc(-c2nc3ccccc3s2)cs1)c1ccc(S(=O)(=O)N2CCOCC2)cc1 | 54.8* | -284.6 | -12.0 | -49.1 | 9.5 | -122.6
O=C(NN=Cc1c(O)ccc2ccccc12)c1ccncc1 | -10.8 | -4.2 | 74.8* | 4.1 | 90.3* | 44.7
N#C/C(=C\c1ccco1)C(=O)NCc1ccccc1 | -6.0 | 18.4 | -2.3 | 7.0 | 18.5 | -19.2
COc1ccc(NC(=O)C2c3ccccc3OCC(=O)N2CC(F)(F)F)cc1 (centres undefined) | . | -3.7 | . | . | . | .
C[C@]12C(=O)N(c3ccc(C(F)(F)F)cc3)C(=O)N1[C@H]1c3ccccc3OC[C@@H]1[C@H]2c1ccccc1 | 60.3* | 7.7 | -11.4 | -22.1 | -21.6 | 5.7
SMILES | CF NFkB block | HIF-2a inh | MITF TRPM1 inh | KKLEB tox | Shn3 inh set2 | Peg3 promoter
O=C(Cn1c(=O)cnc2ccccc21)Nc1cccc(S(=O)(=O)N2CCOCC2)c1 | -9.8 | 9.7 | 11.7 | -5.1 | -6.7 | 20.8
COCc1cc([C@@H]2C[C@H]3CN(c4ccccc4)C(=O)[C@]34CCCN24)ccc1OC | 6.2 | 7.1 | -5.7 | 0.1 | -8.7 | 53.8*
CCC(=O)Nc1cccc(C(=O)/C=C/c2ccc(F)cc2)c1 | 46.8 | 27.0 | 62.1* | 0.3 | 1.2 | 99.8*
Cc1nc(C)c(NC(=O)OC(C)C)cc1NC(=O)OC(C)C | -1.7 | 13.6 | -9.1 | 3.3 | 6.5 | -0.1
COc1ccc(CNC(=O)c2ccc(-c3ccccc3)cc2)cc1 | 4.7 | -185.4 | -53.5 | 1.5 | -17.2 | -215.7
O=C(Nc1nc2ccccc2[nH]1)c1ccc(F)cc1 | -2.0 | -86.8 | -7.5 | -18.7 | -9.4 | -51.3
Cc1ccc(CNC(=O)CSc2nc3c(sc4ccccc43)c(=O)n2CCCN2CCCC2)cc1 | 21.9 | -3.5 | 43.5 | -10.0 | -14.5 | 108.8*
CC(C)C[C@H]1CNC(=S)N1CC1CCCN1C[C@H](Cc1ccccc1)N1C[C@H](Cc2ccc(O)cc2)N(CC2CCCCC2)C1=S (some centres undefined) | 33.3 | -5.2 | 26.3 | -12.3 | 26.5 | 59.0*
O=C1ON=C(c2ccccc2)/C1=C/c1ccc(O)c(O)c1 | -17.4 | 41.1* | 16.8 | 4.7 | -15.5 | 20.3
Cc1ccc2nc(-c3ccc(O)c(O)c3)cn2c1 | -14.6 | -111.8 | 45.6 | 5.1 | 90.1* | -112.4
CCCCCc1ccc(OCCOCCn2c[n+](C)c3ccccc32)c(CCCCC)c1 | 37.9 | 9.0 | 76.8* | -42.8 | 93.4* | 104.7*
CCC1CSC(Nc2ccc(C(=O)/C=C/c3ccc(OC)c(OC)c3)cc2)=N1 (centres undefined) | 14.1 | 26.5 | 43.1 | -7.3 | 87.5* | 90.7*
Cc1ccc(N(C(=O)c2csnn2)C(C(=O)NC2CCCC2)c2cccnc2)c(C)c1 (centres undefined) | 1.8 | 17.2 | 10.6 | 4.8 | -1.4 | 6.4
Cc1ccc(NC(=O)c2ccccc2NS(=O)(=O)c2ccc(F)cc2)cc1S(=O)(=O)N1CCCCC1 | 48.0 | 11.4 | 30.5 | -25.5 | 71.2 | 52.5*
O=C(O)CNC(=O)C(CS)Cc1ccccc1 (centres undefined) | 54.7* | 25.4 | 3.6 | 15.9 | 10.0 | -8.6
O=C(CCC(=O)N(CC(=O)NC1CCCC1)Cc1ccc(F)cc1)Nc1nccs1 | -16.3 | 11.3 | 0.0 | 7.6 | 6.4 | 16.6
COc1ccc(OC)c(-c2cc(C(=O)N/N=C/c3ccc(F)cc3)c3ccccc3n2)c1 | 1.9 | 19.6 | . | 9.5 | -10.4 | 18.4
C[C@@H]1CN([C@@H](C)CO)C(=O)c2cc(NC(=O)c3ccccc3)ccc2O[C@@H](C)CCCCO[C@@H]1CN(C)Cc1ccc(C(F)(F)F)cc1 | 6.6 | -26.4 | . | -7.6 | 26.1 | 33.0
COc1ccc(Br)cc1/C=N/NC(=O)c1ccc(COc2ccc3c(c2)CCC3)o1 | 13.6 | -25.9 | -12.3 | -13.3 | -16.8 | -5.0
S=C(NCc1ccccn1)NN=Cc1ccccn1 | 10.5 | -76.8 | 69.9* | -3.6 | 81.5 | 4.0
O=C(Nc1cccc(Cl)c1Cl)C1CC(=O)N(c2ccc(Br)cc2)C1 (centres undefined) | -5.5 | 20.2 | 22.3 | -2.9 | 86.7* | 24.3
O=[N+]([O-])c1ccc(CSC2=NCCN2)cc1 | -5.5 | 3.4 | 7.7 | 20.8 | -11.8 | -21.3
